Source: PubChem (National Center for Advancing Translational Sciences (NCATS))
Only some compounds are listed: those with a hit (about 0.52% of all), similar ones and a draw of the others.
Tb PFK block: T. brucei PFK enzyme inhibition; Potency, µM (series often up to 57.5 µM), for the others: at the highest dose activity, negative = inhibition, hits mostly inhibitors; T. brucei PFK, ADP-Glo luminescence; actives 0.17% (n = 330,000); O15648; AID 485367;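 note: 0% = uninhibited 1x PFK enzyme wells and -100% = no-enzyme wells; nearly all actives have a fitted effect of over 60% in size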
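PFK 1.25 nM, F6P 0.5 mM, ATP 0.1 mM, 0.1 M TEA pH 8.0, 5 mM MgCl2, 0.01% Tween20, 0.1% BSA; 45 min RT. ADP-Glo readout. qHTS titration up to 57 uM; curves fitted, compounds curve-classed.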
PGK inhibitor: T. brucei PGK inhibition; Potency, µM (top dose mostly 57.5 µM), for the others: top-dose activity change, negative = inhibition, most hits filed as inhibitors; actives 0.043% (n = 380,000); PGK/GAPDH coupled, Kinase-Glo luminescence, 60 min; AID 602233; note: nearly all actives have a fitted effect of over 60% in size
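Luminescent ATP detection (Kinase-Glo Plus) follows a 60-minute room-temperature incubation, with wells lacking PGK as controls. Buffer: 100 mM TEA (pH 7.6), 5 mM MgCl2, 0.01% Tween-20. Coupling enzyme GAPDH (100 nM final) supplies unstable 1,3-BPG in-well.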
USP2a inh: blocks human ubiquitin-specific protease USP2a. O75604. USP2 core, Ub-CHOP2 coupled fluorogenic reporter, 485/531. Potency, µM (doses to about 38.3 µM), for the others: at the highest dose activity change, negative = inhibition, most hits filed as inhibitors. actives 0.01% (n = 330,000). AID 463254;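 note: plate controls were DMSO wells for no effect and full inhibition by NEM control for full effect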
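Cell-free coupled assay: 10nM USP2 core preincubated 30min RT with compound in Tris-HCl pH 8.0/CaCl2/CHAPS buffer, then 25nM Ub-CHOP2 and 25nM reporter substrate; fluorescence (Ex 485/Em 531) read after 60min RT, normalized to NEM inhibition, concentration-response curves fitted.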
GLS inh: glutaminase GLS (human) inhibition; AID 624170; Potency, µM (series often up to 45.5 µM), without a hit: at the top dose activity change, negative = inhibition, most hits filed as inhibitors; O94925; actives 0.21% (n = 410,000); GLS enzymatic activity, qHTS titration
Target sequence (O94925 whole entry, looked up): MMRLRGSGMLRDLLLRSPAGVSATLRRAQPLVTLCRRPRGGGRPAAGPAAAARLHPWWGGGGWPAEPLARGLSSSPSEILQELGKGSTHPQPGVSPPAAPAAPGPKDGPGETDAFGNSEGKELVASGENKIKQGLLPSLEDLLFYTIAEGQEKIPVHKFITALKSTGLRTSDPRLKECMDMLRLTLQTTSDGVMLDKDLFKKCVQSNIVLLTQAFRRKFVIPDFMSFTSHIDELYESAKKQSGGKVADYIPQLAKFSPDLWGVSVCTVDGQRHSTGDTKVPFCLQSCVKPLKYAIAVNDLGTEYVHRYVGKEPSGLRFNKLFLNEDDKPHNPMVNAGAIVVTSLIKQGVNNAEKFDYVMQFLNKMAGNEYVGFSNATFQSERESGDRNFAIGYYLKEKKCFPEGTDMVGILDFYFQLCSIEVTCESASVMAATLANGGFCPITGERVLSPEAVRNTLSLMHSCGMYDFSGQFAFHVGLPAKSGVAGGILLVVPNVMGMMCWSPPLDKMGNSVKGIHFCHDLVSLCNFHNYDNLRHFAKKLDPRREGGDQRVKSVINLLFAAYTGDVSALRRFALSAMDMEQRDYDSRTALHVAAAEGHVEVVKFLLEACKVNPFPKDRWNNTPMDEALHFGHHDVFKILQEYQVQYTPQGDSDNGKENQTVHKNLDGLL
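hKGA; 45 mM KH2PO4 pH 8.2 + 0.02% Tween-20; cpd via pin tool; 1 mM Gln soln; GluOx/HRP/Amplex Red; RT 30 min; fluor. t0 & final.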
KAT2A inh: blocks human GCN5L2 histone acetyltransferase; actives 0.21% (n = 390,000); AID 504327; GCN5L2 HAT assay, ThioGlo1 CoA-SH fluorescence; Potency, µM (titrated, usually from 58.9 µM), for inactives: top-dose activity change, negative = inhibition, hits mostly inhibitors
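Compounds, pin-transferred from DMSO stocks, meet 20nM GCN5L2 for 15 min before the reaction begins with H3(1-25) peptide (75uM) and acetyl-CoA (70uM). Thiol-reactive ThioGlo1 reports CoA release over 20 min at room temperature.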
Active calls of the source: *; [ ] = another dose, or the depositor's remark. Calls come from the whole dose curve; as a rule, active = well fitted curve in the direction sought with a large enough effect; inconclusive = small, poorly fitted or top-dose-only effect, or another doubt; inactive = no such curve, though single readings can be large; an effect the other way counts as inactive or inconclusive. Unless noted, % is set by controls: 0 for no effect and ±100 for the full control effect; potency is the fitted concentration of half-maximal effect.

CCOC(=O)c1c(/N=C/c2ccc(C)cc2O)sc2c1CCN(C)C2 was read as Tb PFK block -3%, PGK inhibitor -4%, USP2a inh 0%, GLS inh 10µM* and KAT2A inh 1%.
For O=S(=O)(O)OCC1OC(COS(=O)(=O)O)(C2(OS(=O)(=O)O)OC(CO)C(OS(=O)(=O)O)C(OS(=O)(=O)O)C2OS(=O)(=O)O)C(OS(=O)(=O)O)C1OS(=O)(=O)O (stereo not drawn) the results were GLS inh 5%.
Cc1cc(C)cc(NC(=O)Oc2ccccc2N2CCCCC2)c1 was read as Tb PFK block 1%, PGK inhibitor 7%, USP2a inh 4%, GLS inh 10µM* and KAT2A inh 1%.
`Cc1ccc(O)c(N=Cc2sc3ccccc3c2Cl)c1` gave Tb PFK block -4%, PGK inhibitor -8%, USP2a inh -1%, GLS inh 11µM* and KAT2A inh -2%.
`CN(C)Cc1c(O)c(Cl)cc2c3c(c(=O)oc12)CCCC3` gave Tb PFK block 2%, PGK inhibitor 4%, USP2a inh 2%, GLS inh 1% and KAT2A inh inconclusive.
For COc1ccc(S(=O)(=O)O)cc1P(=O)(c1ccccc1)c1ccccc1 the results were Tb PFK block -2%, PGK inhibitor 3%, USP2a inh 4%, GLS inh -8% and KAT2A inh 23%.
`CCOc1ccc(C(=O)NCCC(=O)NCCCC(=O)O)cc1` gave Tb PFK block -2%, PGK inhibitor -10%, USP2a inh -4%, GLS inh -1% and KAT2A inh -4%.
Screening Cc1ccc2nc(NC(=O)CSc3nccn3Cc3ccccc3)sc2c1 returned PGK inhibitor 1%, GLS inh -10% and KAT2A inh -12%.
O=C(O)c1ccccc1-c1c2cc(Br)c(=O)c(Br)c-2oc2c(Br)c(O)c(Br)cc12 was read as GLS inh -28% and KAT2A inh 22µM*.
Screening CC#CCC(C)[C@H](O)/C=C/C1[C@H](O)C[C@@H]2C/C(=C\CCCC(=O)O)C[C@H]12 (stereo partly drawn) returned GLS inh -7%.
COc1ccccc1C1CC(=O)Oc2cc(C)c(Cl)cc21 (stereo not drawn) was read as Tb PFK block -1%, PGK inhibitor inactive, USP2a inh -2%, GLS inh -17% and KAT2A inh -12%.
COc1ccccc1C1CC(=O)Oc2cc3c(cc21)OCO3 (stereo not drawn) was read as KAT2A inh 28µM*.
Screening C=CC(C)(C)c1[nH]c2ccccc2c1C1=C(O)C(=O)C(c2c[nH]c3c(CC=C(C)C)cccc23)=C(O)C1=O returned KAT2A inh 16µM*.
For C=C(C)C(=O)Oc1ccc(N=Nc2ccc(C)cc2)ccc1=O the results were PGK inhibitor 2.8µM* and GLS inh inconclusive.
`CCOC1=C2[C@H](c3ccccc3)N(S(=O)(=O)c3ccc(C)cc3)C(C(C)(C)C)[C@H]2C(C#N)(C#N)C(C#N)(C#N)C1` (stereo partly drawn) gave GLS inh 2.2µM*.
Cc1ccc(O)c(NC(=S)NC(=O)C(C)C)c1 was read as Tb PFK block 2%, PGK inhibitor 4%, USP2a inh 1%, GLS inh 20µM* and KAT2A inh -6%.
Screening Cn1c(N2CCOCC2)nc2c1c(=O)n(Cc1ccc(Cl)cc1)c(=O)n2C returned PGK inhibitor -1% and GLS inh 13µM*.
Screening CCN(CC)c1ccc(NC(=S)NC(=O)c2ccco2)cc1 returned Tb PFK block -5%, PGK inhibitor inactive, USP2a inh -2%, GLS inh 10µM* and KAT2A inh -1%.
Cc1ccc2nc(N3C(=O)C(O)=C(C(=O)c4ccc(C)o4)C3c3ccco3)sc2c1 (stereo not drawn) was read as Tb PFK block -17%, PGK inhibitor inactive, USP2a inh 0%, GLS inh inconclusive and KAT2A inh -16%.
Screening O=C(O)/C=C/c1ccc(O)c(O)c1 returned Tb PFK block inconclusive, PGK inhibitor inactive, USP2a inh -1%, GLS inh inconclusive and KAT2A inh 1%.
`COc1cccc(Cn2c(=O)c(C)nc3cnc(N4CCNCC4)nc32)c1` gave KAT2A inh -9%.
Screening COc1ccc(S(=O)(=O)Oc2ccc3ccccc3c2)cc1 returned Tb PFK block 5%, PGK inhibitor -3%, USP2a inh 0%, GLS inh 4% and KAT2A inh -3%.
`CC(=O)Nc1ccc2c(O)cc(S(=O)(=O)O)cc2c1` gave PGK inhibitor -8% and GLS inh 10µM*.
For Nc1ccc(N)c(C(=O)O)c1 the results were Tb PFK block inconclusive, PGK inhibitor inconclusive, USP2a inh inconclusive, GLS inh 5.6µM* and KAT2A inh 7.9µM*.
COc1ccc(C(=O)n2cnc(N)n2)cc1 was read as Tb PFK block -2%, PGK inhibitor -9%, USP2a inh 2%, GLS inh -11% and KAT2A inh 2.2µM*.
Screening COc1ccc(C(=O)NNC(=O)c2ccccn2)cc1 returned Tb PFK block 15µM*, PGK inhibitor inconclusive, USP2a inh -1%, GLS inh 0% and KAT2A inh -4%.
For Cc1cc(C)c(NC(=O)c2nc3ccccc3nc2N2CCCCC2)c(C)c1 the results were PGK inhibitor -6%, GLS inh -12% and KAT2A inh 2%.
Screening Cc1ccccc1C(=O)Nc1ccc(C(=O)N2CCCC(O)c3cc(Cl)ccc32)c(C)c1 (stereo not drawn) returned GLS inh 1%.
For Cc1ccc(-n2ncc3c(N(C)Cc4ccccc4)ncnc32)cc1 the results were PGK inhibitor -11%, GLS inh -2% and KAT2A inh -3%.
CCc1cnc2c(c1SCC(=O)c1ccc(OC)cc1)c(=O)n(C)c(=O)n2C was read as PGK inhibitor inactive, GLS inh -10% and KAT2A inh -5%.
For CCOc1ccccc1CNCc1cccn1-c1nnc(N2CCN(c3ccccc3)CC2)s1 the results were PGK inhibitor 9%, GLS inh 2% and KAT2A inh 20%.
